PubChem BioAssay (NCATS)
Several values for one entry are separate records, joined by “and”; a condition that tells them apart may be missing. Identical values can stand only once. Records with an inconclusive call do not appear. Activity calls are given as the source filed them. Calls come from the whole dose curve; as a rule, active = well fitted inhibition curve with a large enough effect; inconclusive = small, poorly fitted or top-dose-only effect; inactive = flat fitted curve, though single readings scatter.

Key:
[1] = test system: FAB9; assay: qHTS profiling for inhibitors of Plasmodium falciparum proliferation (AID 504749); note: potency is the fitted concentration of half-maximal effect; conditions: P. falciparum in erythrocytes, SYBR Green DNA, 72 h; series mostly up to 28.7 µM
How it was run: (§1)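 Fluorescence of SYBR Green-bound parasite DNA, read at 485/535 nm, served as the growth measure. Infected erythrocytes were cultured with compound 72 h; artemisinin (0.29 uM) and DMSO wells defined the normalization range.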

[2] = test system: GB4; assay: as above; conditions: P. falciparum in erythrocytes, SYBR Green DNA, 72 h; series mostly up to 28.7 µM
How it was run: as §1

[3] = test system: HB3; assay: as above; conditions: P. falciparum in erythrocytes, SYBR Green DNA, 72 h; series mostly up to 28.7 µM
How it was run: as §1

[4] = test system: ICS; assay: as above; conditions: P. falciparum in erythrocytes, SYBR Green DNA, 72 h; series mostly up to 28.7 µM
How it was run: as §1

[5] = test system: JCK; assay: as above; conditions: P. falciparum in erythrocytes, SYBR Green DNA, 72 h; series mostly up to 28.7 µM
How it was run: as §1

[6] = test system: N140; assay: as above; conditions: P. falciparum in erythrocytes, SYBR Green DNA, 72 h; series mostly up to 28.7 µM
How it was run: as §1

[7] = test system: P93_24; assay: as above; conditions: P. falciparum in erythrocytes, SYBR Green DNA, 72 h; series mostly up to 28.7 µM
How it was run: as §1

[8] = test system: P94_40; assay: as above; conditions: P. falciparum in erythrocytes, SYBR Green DNA, 72 h; series mostly up to 28.7 µM
How it was run: as §1

[9] = test system: PAD; assay: as above; conditions: P. falciparum in erythrocytes, SYBR Green DNA, 72 h; series mostly up to 28.7 µM
How it was run: as §1

[10] = test system: PC15; assay: as above; conditions: P. falciparum in erythrocytes, SYBR Green DNA, 72 h; series mostly up to 28.7 µM
How it was run: as §1

[11] = test system: PC26; assay: as above; conditions: P. falciparum in erythrocytes, SYBR Green DNA, 72 h; series mostly up to 28.7 µM
How it was run: as §1

[12] = test system: PC49; assay: as above; conditions: P. falciparum in erythrocytes, SYBR Green DNA, 72 h; series mostly up to 28.7 µM
How it was run: as §1

[13] = test system: SC27B; assay: as above; conditions: P. falciparum in erythrocytes, SYBR Green DNA, 72 h; series mostly up to 28.7 µM
How it was run: as §1

[14] = test system: TAB109; assay: as above; conditions: P. falciparum in erythrocytes, SYBR Green DNA, 72 h; series mostly up to 28.7 µM
How it was run: as §1

[15] = test system: TAB113; assay: as above; conditions: P. falciparum in erythrocytes, SYBR Green DNA, 72 h; series mostly up to 28.7 µM
How it was run: as §1

[16] = test system: TAB165; assay: as above; conditions: P. falciparum in erythrocytes, SYBR Green DNA, 72 h; series mostly up to 28.7 µM
How it was run: as §1

[17] = test system: W2; assay: as above; conditions: P. falciparum in erythrocytes, SYBR Green DNA, 72 h; series mostly up to 28.7 µM
How it was run: as §1

[18] = test system: CRL-7250; assay: Cytotoxic Profiling of Annotated Libraries Using Quantitative High-Throughput Screening (AID 1296008); conditions: Five cell lines viability, CellTiter-Glo ATP luminescence, 48-72 h; max response: stronger effect = lower value; for max response: % is set by controls: 0 for no effect and ±100 for the full control effect
How it was run: (§2)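 Compounds were pin-transferred onto cells and incubated 48 or 72 hr at 37 degree Celsius, 95% humidity. CellTiter-Glo was added, plates sat 10 min at room temperature, then ATP-coupled luminescence was imaged as the viability read-out.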

[19] = test system: HEK293; assay: as above; conditions: Five cell lines viability, CellTiter-Glo ATP luminescence, 48-72 h; max response: stronger effect = lower value
How it was run: as §2

[20] = test system: HaCat; assay: as above; conditions: Five cell lines viability, CellTiter-Glo ATP luminescence, 48-72 h; max response: stronger effect = lower value
How it was run: as §2
Note: nearly all actives have a fitted effect of over 60% in size.

COc1ccccc1O
inactive: Potency [1] | Potency [2] | Potency [3] | Potency [4] | Potency [5] | Potency [6] | Potency [7] | Potency [8] | Potency [9] | Potency [10] | Potency [11] | Potency [12] | Potency [13] | Potency [14] | Potency [15] | Potency [16] | Potency [17] | max response [18] 3.64% | max response [19] -17.2% | max response [20] 3.89%

NC(=O)NC(=O)Cc1ccccc1
inactive: Potency [1] | Potency [2] | Potency [3] | Potency [4] | Potency [5] | Potency [6] | Potency [7] | Potency [8] | Potency [9] | Potency [10] | Potency [11] | Potency [12] | Potency [13] | Potency [14] | Potency [15] | Potency [16] | Potency [17] | max response [18] 3.98% | outcome [19] | outcome [20]

O=S(=O)(O)c1cc(I)c(O)c2ncccc12
inactive: Potency [1] | Potency [2] | Potency [3] | Potency [5] | Potency [6] | Potency [7] | Potency [8] | Potency [9] | Potency [10] | Potency [11] | Potency [12] | Potency [13] | Potency [14] | Potency [15] | Potency [16] | Potency [17] | max response [18] 1.34% | outcome [19] | outcome [20]

NCCNCCNCCN
inactive: Potency [1] | Potency [2] | Potency [3] | Potency [4] | Potency [5] | Potency [6] | Potency [7] | Potency [9] | Potency [10] | Potency [11] | Potency [12] | Potency [13] | Potency [14] | Potency [15] | Potency [16] | Potency [17] | max response [18] 1.87% | outcome [19] | outcome [20]

CCCCOC(=O)c1ccc(O)cc1
inactive: Potency [1] | Potency [2] | Potency [3] | Potency [5] | Potency [6] | Potency [7] | Potency [8] | Potency [9] | Potency [10] | Potency [11] | Potency [12] | Potency [13] | Potency [14] | Potency [15] | Potency [16] | max response [18] 0.245% | outcome [19] | outcome [20]

O=C(O)c1ccccn1
inactive: Potency [1] | Potency [2] | Potency [3] | Potency [4] | Potency [5] | Potency [6] | Potency [7] | Potency [8] | Potency [9] | Potency [10] | Potency [11] | Potency [12] | Potency [13] | Potency [14] | Potency [15] | Potency [16] | Potency [17] | max response [18] -6.73% | outcome [19] | outcome [20]

C[C@@H]1CN(c2c(F)c(F)c3c(=O)c(C(=O)O)cn(C4CC4)c3c2F)C[C@H](C)N1
inactive: Potency [1] | Potency [2] | Potency [3] | Potency [4] | Potency [5] | Potency [6] | Potency [7] | Potency [8] | Potency [9] | Potency [10] | Potency [11] | Potency [12] | Potency [13] | Potency [14] | Potency [15] | Potency [16] | Potency [17] | max response [18] -3.49% and -4.42% | max response [19] -18.5% and -5.83% | outcome [20]

CCCCC(CC)COC(=O)c1ccccc1O (stereo not given)
inactive: Potency [1] | Potency [2] | Potency [3] | Potency [4] | Potency [5] | Potency [6] | Potency [7] | Potency [8] | Potency [9] | Potency [10] | Potency [11] | Potency [12] | Potency [13] | Potency [14] | Potency [15] | Potency [16] | Potency [17] | max response [18] -6.25% | outcome [19] | outcome [20]

Oc1ccc(C(O)CNCCCCCCNCC(O)c2ccc(O)c(O)c2)cc1O (stereo not given)
active: Potency [2] 13.5 µM | Potency [4] 6.31 µM | Potency [7] 10 µM | Potency [16] 11.2 µM | Potency [17] 16.9 µM
inactive: Potency [1] | Potency [12] | max response [18] -1.96% | outcome [19] | outcome [20]

COC(=O)C1=C(C)NC(C)=C(C(=O)OC)C1c1ccccc1[N+](=O)[O-]
inactive: Potency [1] | Potency [2] | Potency [3] | Potency [5] | Potency [6] | Potency [7] | Potency [8] | Potency [9] | Potency [10] | Potency [11] | Potency [12] | Potency [13] | Potency [14] | Potency [15] | Potency [16] | Potency [17] | max response [18] -7.51% | max response [19] -14.4% | max response [20] -2.57%

O=Cc1ccccc1C=O
inactive: Potency [1] | Potency [2] | Potency [3] | Potency [4] | Potency [5] | Potency [6] | Potency [7] | Potency [8] | Potency [9] | Potency [10] | Potency [11] | Potency [12] | Potency [13] | Potency [14] | Potency [15] | Potency [16] | Potency [17] | max response [18] -8.99% | outcome [19] | max response [20] 3.01%

CC(C)(C)NCC(O)COc1ccc(NC(=O)NC2CCCCC2)cc1 (stereo not given)
inactive: Potency [1] | Potency [2] | Potency [3] | Potency [4] | Potency [5] | Potency [6] | Potency [7] | Potency [8] | Potency [9] | Potency [10] | Potency [11] | Potency [12] | Potency [13] | Potency [14] | Potency [15] | Potency [16] | Potency [17] | outcome [18] | outcome [19] | outcome [20]
